# Assay outcomes as filed in PubChem.
# Rows were chosen to be rich in hits. Some 1.3% of all compounds tested hit in one or more screens of this group.
# S1P2 antag – S1P2 (human) receptor antagonism. cell-based S1P2 antagonist assay, inhibition at 5 uM. inhibition, % at 5 µM. 97,000 compounds, 0.21% hits; in the data active = inhibition above about 45%;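 also: CRE beta-lactamase reporter cells expressing human S1P2 stimulated with S1P; 0% = agonist at EC80 alone and 100% = agonist plus reference antagonist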
# Target sequence (O95136 whole entry, looked up): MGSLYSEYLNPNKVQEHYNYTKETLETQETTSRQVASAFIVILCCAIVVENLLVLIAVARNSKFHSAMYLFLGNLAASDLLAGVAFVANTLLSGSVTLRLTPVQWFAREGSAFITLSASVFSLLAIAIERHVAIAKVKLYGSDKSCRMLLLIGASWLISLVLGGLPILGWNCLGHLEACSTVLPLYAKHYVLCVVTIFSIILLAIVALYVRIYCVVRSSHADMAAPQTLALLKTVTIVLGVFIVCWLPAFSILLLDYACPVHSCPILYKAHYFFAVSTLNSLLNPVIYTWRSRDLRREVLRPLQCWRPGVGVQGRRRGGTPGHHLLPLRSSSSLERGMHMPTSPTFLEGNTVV
# S1P2 ag – agonists of human S1P2 receptor. activation, % at 4.5 µM. 97,000 compounds, 0.46% hits. S1P2-expressing cell line, agonist reporter read-out. O95136; in the data active = activation above about 16%;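 also: 0% = vehicle low control and 100% = maximal reference agonist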
# GALR2 blocker – GALR2 (human) receptor antagonism. O43603. GALR2-expressing cells, antagonist mode. inhibition, % at 4 µM. 140,000 compounds, 0.39% hits. AID 828;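 also: cells stimulated with galanin 1-16 at roughly its EC80; 0% = agonist challenge control and 100% = basal control without agonist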
# Target sequence (O43603 whole entry, looked up): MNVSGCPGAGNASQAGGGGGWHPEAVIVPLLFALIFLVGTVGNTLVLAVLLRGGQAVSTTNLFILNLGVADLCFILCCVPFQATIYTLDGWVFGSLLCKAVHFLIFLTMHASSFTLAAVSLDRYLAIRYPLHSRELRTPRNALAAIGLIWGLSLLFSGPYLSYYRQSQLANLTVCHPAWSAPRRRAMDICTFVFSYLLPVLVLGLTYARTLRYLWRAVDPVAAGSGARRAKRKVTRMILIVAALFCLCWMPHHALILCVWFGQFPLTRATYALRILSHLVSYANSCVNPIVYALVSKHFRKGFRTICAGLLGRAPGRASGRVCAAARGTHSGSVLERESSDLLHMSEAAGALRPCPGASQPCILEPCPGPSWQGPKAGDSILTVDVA
# GALR2 agonist – agonists of human galanin receptor 2 (GALR2); GALR2-expressing cells, agonist activation read-out; activation, % (concentration not given with the values); 140,000 compounds, 0.48% hits; AID 803; in the data active = activation above about 5%, passing the limit was not always enough;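 also: 0% = vehicle buffer wells and 100% = reference agonist at full effect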
# Smad3 FoxH1 inh – Smad3 (human) transcription factor binding inhibition. TR-FRET Smad3/Dy647-FoxH1 peptide binding, europium anti-His. inhibition, % at 25 µM. 88,000 compounds, 0.29% hits;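 active = compounds that reduce the energy-transfer binding signal between the protein and its labelled peptide by more than half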;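 also: 0% = Smad3 plus labelled peptide maximal FRET and 100% = peptide-only background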
# Calb biofilm kill – kills Candida albicans biofilms | C. albicans biofilm + clotrimazole, Alamar Blue | 85,000 compounds, 0.14% hits | inhibition, % at 6 µM | AID 834;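 active = inhibition above 20%; inactive = inhibition below 20%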;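 also: preformed 24 hr biofilms exposed to compound for 48 hr; 0% = biofilm without compound and 100% = blank killed by clotrimazole plus chlorhexidine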
# GALR2 blk conf – GALR2 (human) antagonism confirmed; shares compounds with GALR2 blocker; GALR2-expressing cells, antagonist mode, inhibition; inhibition, % at 4 µM; 480 compounds, 60% hits; AID 866;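 also: cells stimulated with galanin at about its EC80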
# BLA inhib ctr – beta-lactamase inhibition, GALR2 counterscreen; inhibition, % at 4.2 µM; CHO NFAT-BLA reporter, beta-lactamase FRET, thapsigargin-stimulated; 480 compounds, 36% hits; shares compounds with GALR2 blocker;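 active = inhibition above the mean inhibition across tested compounds plus 3 SD, cut at about 27% in these data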;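 also: 0% = 500 nM thapsigargin stimulated wells and 100% = unstimulated BSA only wells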
# Active calls of the source: *; · = no result shown. Rule as the data show it, unless noted: active = inhibition above about 27%; inactive = the rest.
SMILES,S1P2 antag,S1P2 ag,GALR2 blocker,GALR2 agonist,Smad3 FoxH1 inh,Calb biofilm kill,GALR2 blk conf,BLA inhib ctr
Cc1nn(-c2ccccc2)c2c1C(c1ccc(O)c(O)c1)N1C(=N2)C(Nc2ccccc2)=Nc2ccccc21 (configuration not stated),85.1*,-12.2,47.5*,1.7,0.2,8.0,37.2*,59.0*
COc1cc(C(=O)NC(=S)Nc2ccc([N+](=O)[O-])cc2C)cc(OC)c1OC,·,·,49.5*,-1.1,·,·,7.2,3.9
CC1(C)C=C(c2ccc(C=O)s2)CC(C)(C)N1,0.9,-9.4,4.4,-0.6,·,·,·,·
Cc1nn(-c2ccc([N+](=O)[O-])cc2)c2c1C(c1cccc(Br)c1)N1C(=N2)C(=O)Nc2ccccc21 (configuration not stated),·,·,5.8,0.3,·,·,·,·
C=CCn1nc([N+](=O)[O-])nc1Sc1cccc2cccnc12,·,·,31.2*,-1.4,·,·,26.7,10.7
CCOC(=O)C1=C(CSc2nc(-c3ccccc3)ccc2C#N)OC(N)=C(C#N)C1c1ccccc1 (configuration not stated),-3.5,-4.7,16.7,-1.3,-6.4,1.9,·,·
O=C(NC(=S)N1CCCCC1)C12CC3CC(CC(C3)C1)C2,-5.1,-2.8,-3.8,-0.8,·,·,·,·
CN(C)c1ccc(C(=O)c2ccc(N(C)C)c3ccccc23)cc1,3.7,4.0,30.4*,0.6,-3.5,2.2,32.9*,64.1*
Cc1nc2ccccc2n1C1CC(=O)N(N(C)C)C1=O (configuration not stated),-10.0,-6.3,11.3,-2.5,7.3,1.9,·,·
Cc1ccc(O)c(Sc2cc(C)ccc2O)c1,-0.4,-0.2,6.4,-0.8,-4.2,8.2,·,·
COc1cccc(C2=CC(c3ccccc3)n3ncnc3N2)c1 (configuration not stated),24.7,-6.9,27.0*,-0.8,·,·,29.5*,35.8*
CCOc1ccc(-c2nc(-c3ccncc3)no2)cc1OCC,-15.1,0.3,-1.5,-2.1,8.8,2.9,·,·
COCCCn1c(C2CCCCC2)nc2oc3cc(OC)ccc3c(=O)c2c1=O,3.7,-9.3,-8.0,0.5,10.7,2.1,·,·
Cc1ccc(C2CC(=O)Nc3cc4c(cc32)OCO4)o1 (configuration not stated),-16.7,-4.7,34.4*,-1.7,-10.6,8.1,1.2,0.8
CCOC(=O)c1ccc(NC(=O)c2ccccc2[N+](=O)[O-])cc1,·,·,0.2,-1.3,·,·,·,·
Cn1c(-c2c(N)n(-c3ccccc3)c3nc4ccccc4nc23)nc2ccccc21,·,·,33.1*,0.3,·,·,34.5*,47.3*
Oc1sc(C=Nc2ccc(F)cc2)c2ccccc12,26.6,-7.5,39.0*,-1.9,·,·,27.1*,14.0
COC(=O)/C(=C1/Oc2cc(C)oc(=O)c2S1)C(F)(F)F,·,·,61.1*,-1.6,·,·,66.5*,51.2*
COc1ccc(-c2cnnn2-c2ccc(NC(=O)c3ccc(S(=O)(=O)N4CCCCC4)cc3)cc2)cc1OC,·,·,3.5,3.5,·,·,·,·
Cc1ccc(NC(=O)CN(C)C(=O)Cn2ncc(Cl)c(Cl)c2=O)cc1,·,·,60.1*,-2.3,·,·,83.3*,32.5*
CC(C)CC(=O)Nc1cccc2c1C(=O)N(c1ccccc1)C2=O,4.0,-6.1,11.1,-0.1,-11.0,6.6,·,·
CN1CCc2ccccc2[C@H]1Cc1ccccc1NC(=O)c1sc2ccccc2c1Cl,·,·,·,·,32.1,·,·,·
COC(=O)c1cnn(-c2cc(Oc3ccccc3)ncn2)c1N,-8.4,-5.2,0.3,-1.6,·,·,·,·
Cc1cc(SCC(=O)c2cccs2)n2nc(C)c(-c3ccc(Cl)cc3)c2n1,·,·,9.7,-1.1,·,·,·,·
O=S(=O)(Nc1cc(Sc2cccc3cccnc23)c(O)c2ccccc12)c1ccc(F)cc1,·,·,33.6*,-2.3,·,·,26.8,17.1
SMILES,S1P2 antag,S1P2 ag,GALR2 blocker,GALR2 agonist,Smad3 FoxH1 inh,Calb biofilm kill,GALR2 blk conf,BLA inhib ctr
CCOC(=O)C(O)(CC(=O)Nc1cc(F)ccc1C)C(F)(F)F (configuration not stated),6.5,-1.2,29.4*,-2.5,0.6,3.6,8.2,4.7
COc1cc(OC)cc(C(=O)Nn2c(C)nc3ccccc3c2=O)c1,22.5,-8.4,-4.3,-1.7,-4.1,7.9,·,·
CC(=O)Nc1cn(C(C)=O)c(C)n1,·,·,29.1*,-2.8,-3.2,2.2,13.7,5.8
O=C1c2ccccc2C(=O)N1CC1c2ccccc2CCN1C(=O)C1CCCCC1 (configuration not stated),4.3,-0.3,-20.3,-2.3,18.4,4.5,·,·
Cc1[nH]c2ccccc2c1/C=C(\C#N)C(=O)NCc1ccccc1,·,·,32.5*,0.1,·,·,21.8,4.5
COC(=O)c1ccc(COC(=O)c2[nH]c(C)c(C(C)=O)c2C)o1,28.6,-1.8,27.4*,-0.3,0.0,8.2,29.9*,2.1
Cn1cnc([N+](=O)[O-])c1S(=O)(=O)c1ccc(Cl)cc1,·,·,37.8*,-1.4,·,·,41.4*,21.0
CC(=O)c1c(C)[nH]c(C(=O)OCC(=O)Nc2ccc(Cl)cc2[N+](=O)[O-])c1C,·,·,36.1*,-0.2,·,·,50.9*,19.3
COc1ccc(CS(=O)(=O)/C(Cl)=C(/Cl)C(=O)Nc2ccc(OC)nc2)cc1,94.7*,-14.0,92.5*,-4.4,14.2,5.3,91.8*,91.9*
COc1ccccc1N(CC(=O)NCc1ccccc1)C(=O)CCC(=O)Nc1ccccn1,-9.4,1.0,-5.4,-1.0,1.0,8.6,·,·
CC(OC(=O)c1nc(-c2ccccc2)n(-c2ccccc2)n1)C(=O)Nc1cc(Cl)cc(Cl)c1 (configuration not stated),·,·,-10.7,-0.2,·,·,·,·
CN(C(=O)Cc1noc2ccccc12)c1ccccc1,·,·,-1.1,-1.8,·,·,·,·
COc1ccc(NC(=O)/C(Cl)=C(/Cl)S(=O)Cc2ccccc2)cn1 (configuration not stated),100.8*,-6.6,104.9*,-3.1,-26.4,-2.9,101.5*,105.7*
Cc1ccc(N2C(=O)c3ccccc3C2=O)cc1C,15.0,1.6,-6.0,-1.9,0.1,0.0,·,·
Cc1cc(C)c(S(=O)(=O)NCc2ccncc2)c(C)c1,47.1*,-4.5,31.3*,0.7,4.3,6.0,35.1*,9.1
C[N+](C)(C)CC(=O)N/N=C/c1c(O)ccc2ccccc12,·,·,·,·,11.6,·,·,·
O=C(OCn1ncc(Br)c(Br)c1=O)c1c(F)cccc1F,69.0*,-6.9,96.5*,-5.2,-23.8,2.2,94.2*,98.4*
Cn1c(=O)c2c(nc(N3CCN(Cc4ccccc4)CC3)n2CCSc2ncccn2)n(C)c1=O,·,·,·,·,0.8,4.4,·,·
CCN(CC)c1ccc(/C=N/Nc2nc3ccccc3[nH]2)c(O)c1,3.2,0.6,42.5*,-0.4,·,·,45.3*,15.5
COc1ccc(C(=O)c2ccc(N(C)C)cc2)c(OC)c1,4.5,-2.4,-0.4,-1.5,·,·,·,·
CCCOc1cc(N(CC)CC)ccc1/C=C(/C#N)c1nc2ccc(C)cc2[nH]1,0.8,-0.2,25.1,-2.9,·,·,·,·
C=CCn1c(C)cc(C(=O)Cn2ncc(Cl)c(Cl)c2=O)c1C,·,·,56.8*,-1.6,·,·,46.1*,20.9
COc1ccccc1NC(=O)c1[nH]c(C)c(C(C)=O)c1C,6.7,-5.4,28.4*,-1.8,10.0,1.8,33.0*,10.3
